These results are taken from PubChem BioAssay AID1626 (SRMLSC, 2009).

By inhibition is commonly meant the drop in the measured response relative to a control, in per cent.

SMILES strings stand for the structures. Out of some 220,000 compounds screened, about 2,000 (0.91%) were called active. Inconclusive results (about 2%) are left out. Cut-off read from the data, not from the text of the source: inconclusive = inhibition above about 80% without an active follow-up result; inactive = below that; test concentration not stated here. These entries were drawn from the full list. Results with a measured potency or affinity are listed apart.

A short description of the test: M. tuberculosis H37Rv growth inhibitors, H37Rv strain (AID 1626).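 Note: bacteria incubated seven days before Alamar blue readout; 0% = bacteria only wells and 100% = bacteria with antibiotic wells.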 The following applies: active compounds read high, concentration not given here.
For `Cn1ncc(C#N)c1NC(=O)C1CC(c2ccc(Cl)c(Cl)c2)=NO1` (centres undefined), the inhibition was -5.17% (inactive).

In the case of `COC(=O)c1[nH]c2ccccc2c1NC(=O)CN1CC(C)OC(C)C1` (centres undefined), the inhibition is -0.75% (inactive).

In the case of `CCOC(=O)N1CCN(C(=O)Cc2ccc(C)cc2)CC1`, the inhibition was -3.57% (inactive).

Regarding `CN(C)C(CNC(=S)Nc1ccccc1Cl)c1cccnc1` (centres undefined), the inhibition was 7.94% (inactive).

`CCOC(=O)c1ccc(NC(=O)C(=O)NCC2CCCO2)cc1` (centres undefined): the inhibition was 65.4% (inactive).

Consider `CCCCOC(=O)c1ccc(NC(=O)C(=O)NCC2CCCO2)cc1` (centres undefined), for which the inhibition is 34.8% (inactive).

Regarding `COc1ccc(Br)c2oc(S)cc(=O)c12`, the inhibition was -4.76% (inactive).

With `CCN(CC)C(=O)C1CCCN(Cc2ccc(F)c(F)c2)C1` (centres undefined), the inhibition was -6.74% (inactive).

With `CCC(CC)C(=O)Nc1ccc([N+](=O)[O-])cn1`, the inhibition is 1.14% (inactive).

`CCCc1nc(SCC(=O)Nc2cc(C)on2)c2c(=O)n(C)c(=O)n(C)c2n1`: the inhibition was 5.55% (inactive).

Take `Cn1c(CNc2ccccc2)nc2ccccc21`: the inhibition is 5.08% (inactive).

Consider `CCCCn1c(/N=C/c2ccc(N(C)C)cc2)nc2ccccc21`, for which the inhibition is -13.8% (inactive).

Turning to `Cc1cccc(NCc2nc3ccccc3n2C)c1`, the inhibition was -0.92% (inactive).

For the molecule `Cn1c(Cl)nc2ccccc21`, the inhibition is -1.9% (inactive).

Take `Cc1ccc(NCc2nc3ccccc3n2C)cc1`: the inhibition is 6.89% (inactive).

As to `CN(C)c1ccc(-c2nc3ccccc3n2C)cc1`, the inhibition was -2.73% (inactive).

Regarding `CC(=O)Nc1nc(=S)n(-c2ccccc2)[nH]1`, the inhibition is -1.91% (inactive).

For the molecule `COC(=O)C1CCN(C(=O)COC(=O)CC(NC(C)=O)c2ccccc2)CC1` (centres undefined), the inhibition was -3.65% (inactive).

Take `Fc1cccc2sc(N3CCCCC3)nc12`: the inhibition was -9.23% (inactive).

On to `COc1ccccc1NC(=O)CCc1nc(-c2ccccc2F)no1`, for which the inhibition is 2% (inactive).

Consider `O=C(NC1=NC2CCCCC2N1)c1ccccc1` (centres undefined), for which the inhibition was 1.79% (inactive).

Turning to `Cc1ccc(C2=Nc3ccccc3N=C(c3ccc([N+](=O)[O-])cc3)C2)c(O)c1`, the inhibition was 0.53% (inactive).

In the case of `Cc1ccc(O)c(C2=Nc3ccccc3N=C(c3cccc([N+](=O)[O-])c3)C2)c1`, the inhibition was 3.86% (inactive).

On to `CCc1cccc(CC)c1NC(=S)Nc1cccc(Cl)c1Cl`, for which the inhibition is 2.37% (inactive).

As to `CCn1c(=O)c(C(=O)Nc2ccccn2)c(O)c2ccccc21`, the inhibition is -3.43% (inactive).

As to `CCn1c(=O)c(-c2nc3ccccc3[nH]2)c(O)c2ccccc21`, the inhibition was 43.3% (inactive).

As for `CCCCCn1c(=O)c(-c2nc3ccccc3[nH]2)c(O)c2ccccc21`, the inhibition is 52.9% (inactive).

For the molecule `CCCn1nc(C(=O)Nc2nc3ccccc3[nH]2)c2ccccc2c1=O`, the inhibition is 59.6% (inactive).

As for `CC1Cc2ccccc2N1C(=O)c1ccc(N2CCCC2)c([N+](=O)[O-])c1` (centres undefined), the inhibition was 4.46% (inactive).

For the molecule `CCN(C(=O)CSc1nc(-c2ccccc2)c(-c2ccccc2)[nH]1)C1CCS(=O)(=O)C1` (centres undefined), the inhibition was 0.12% (inactive).

For the molecule `CSc1ncccc1C(=O)OCC(=O)N(CC(C)C)C1CCS(=O)(=O)C1` (centres undefined), the inhibition is -5.78% (inactive).

With `CCCn1c(SCC(=O)Nc2ccc(OC)cc2[N+](=O)[O-])n[nH]c1=O`, the inhibition was 1.11% (inactive).

In the case of `O=C1Nc2ccccc2N(O)N1c1ccc(Cl)cc1`, the inhibition was -3.86% (inactive).

On to `O=C(C1=C[C@@H](C2CC2)C[C@@H](OCc2ccc(CO)cc2)O1)N1CCN(Cc2ccccc2)CC1`, for which the inhibition is 0.13% (inactive).

For `O=C(CCC(=O)N1CCN(c2ccccn2)CC1)Nc1nnc(C(F)(F)F)s1`, the inhibition is -6.15% (inactive).

For the molecule `COc1ccccc1N1CCN(C(=O)COc2ccc(S(=O)(=O)NC(C)(C)C)cc2)CC1`, the inhibition is 0.98% (inactive).

Take `CN1CC=C(c2c[nH]c3ccccc23)CC1`: the inhibition is -7.46% (inactive).

As for `O=C(Nc1ccc2c(c1)OCO2)c1ccc(Br)s1`, the inhibition was 9.98% (inactive).

On to `CCN(c1ccccc1)S(=O)(=O)c1ccc(C(=O)Nc2nnc(-c3ccco3)o2)cc1`, for which the inhibition was 61.3% (inactive).

As to `CC(=O)Nc1nnc(-c2ccco2)o1`, the inhibition is 0.62% (inactive).

With `O=C(Nc1nnc(-c2ccco2)o1)c1ccc(N2C(=O)CCC2=O)cc1`, the inhibition is -1.43% (inactive).

On to `CCC(=O)Nc1nnc(-c2ccco2)o1`, for which the inhibition is 10.2% (inactive).

Take `O=C(Nc1nnc(-c2ccco2)o1)c1ccc(S(=O)(=O)N2CCCC2)cc1`: the inhibition is 41.6% (inactive).

In the case of `Cc1nn(-c2ccccc2)c(C)c1C(=O)Nc1ccc(N2CCOCC2)cc1`, the inhibition was -4.12% (inactive).

As for `CN(C)S(=O)(=O)c1ccc(C(=O)Nc2nnc(-c3ccco3)o2)cc1`, the inhibition was -14.7% (inactive).

As for `O=C(Nc1nnc(-c2ccco2)o1)C1CC1`, the inhibition is 4.4% (inactive).

As for `COCCCNC(=O)CN(c1cc(Cl)ccc1OC)S(=O)(=O)c1ccc(C)c([N+](=O)[O-])c1`, the inhibition is -9.07% (inactive).

For the molecule `O=C(c1ccco1)N1CCN(c2ccc(S(=O)(=O)N3CCCC3)cc2)CC1`, the inhibition was -12.6% (inactive).

As for `Cc1ccc(NCCNc2ccc(C)cc2)cc1`, the inhibition was 5.4% (inactive).

Take `C[N+](C)(CC#Cc1ccccc1)CC(=O)c1ccc(Cl)cc1`: the inhibition was 0.9% (inactive).

Regarding `Cc1ccc(-c2cc(C(=O)N/N=C/c3c(C)nn(C)c3C)c3ccccc3n2)c(C)c1`, the inhibition is -2.59% (inactive).

Consider `CCCc1nnc2n1N=C(c1ccc([N+](=O)[O-])cc1)CS2`, for which the inhibition was 3% (inactive).

Regarding `Cn1nnc(NC(=O)c2ccc3ccccc3c2)n1`, the inhibition was 0.14% (inactive).

For the molecule `Cc1cccc(C)c1NC(=O)c1ccc([N+](=O)[O-])s1`, the inhibition was 11.5% (inactive).

Take `O=C(Nc1ccncc1)c1ccc2ccccc2c1`: the inhibition was 1.37% (inactive).

Consider `Cc1cccc(NC(=O)c2ccc([N+](=O)[O-])s2)c1C`, for which the inhibition is 53.1% (inactive).

`O=C(Nc1nnc(-c2ccco2)o1)c1cccc(N2C(=O)CCC2=O)c1`: the inhibition was 2.38% (inactive).

For `O=C(Cc1ccccc1)Nc1nnc(-c2ccco2)o1`, the inhibition is 1.37% (inactive).

Consider `O=C(COc1ccccc1)Nc1nnc(-c2ccco2)o1`, for which the inhibition was -3.85% (inactive).

Regarding `Cc1cccc(C(=O)Nc2nnc(-c3ccncc3)o2)c1`, the inhibition is 62.6% (inactive).

For `COc1ccc(OC)c2c(C)cc(N3CCN(C(=O)c4ccc(F)cc4)CC3)nc12`, the inhibition is 8.6% (inactive).

`O=C(/C=C/c1ccco1)Nc1ccccc1N1CCCCC1`: the inhibition is 10.2% (inactive).

As for `Cc1c(NC(=S)N/C(=N/S(=O)(=O)c2ccc(Cl)cc2)c2ccccc2)c(=O)n(-c2ccccc2)n1C`, the inhibition was 3.87% (inactive).

For `Cc1ccc(S(=O)(=O)Nc2cccc(C(=O)Nc3cc(C)ccn3)c2)cc1`, the inhibition was 7.87% (inactive).

Regarding `Cc1ccc(C2=NC3(CCCCCC3)NC2=S)cc1`, the inhibition is 7.91% (inactive).

As to `Cc1ccc(Cl)cc1-c1ccc(C=Nc2ccc(N3CCOCC3)cc2)o1`, the inhibition was 9.51% (inactive).

With `Clc1cccc(-c2ccc(C=Nc3ccc(N4CCOCC4)cc3)o2)c1`, the inhibition is 32.1% (inactive).

For `COc1cccc(CN2CCCCC2C(=O)O)c1` (centres undefined), the inhibition was -3.4% (inactive).

On to `Clc1ccc(-c2nc(NCCN3CCOCC3)c3ccccc3n2)cc1`, for which the inhibition is 11.1% (inactive).

Turning to `Clc1cccc(-c2nc(NCCCN3CCOCC3)c3ccccc3n2)c1`, the inhibition was 15% (inactive).

Consider `COc1ccc(-c2nn(-c3ccccc3C)cc2CNC(C)c2cn(C)nc2C)cc1F` (centres undefined), for which the inhibition was -2.3% (inactive).

In the case of `COc1ccc(NC(=O)CSc2nnc(Cn3c(=O)sc4ccccc43)n2C)cc1OC`, the inhibition was -2.38% (inactive).

In the case of `CCOC(=O)c1sc2nc(Cc3ccc(Cl)cc3)[nH]c(=S)c2c1C`, the inhibition was 62.6% (inactive).

On to `CCOC(=O)c1sc2nc(C)n(N)c(=O)c2c1C`, for which the inhibition is 3.43% (inactive).

As to `CCC(=NCc1ccc2c(c1)OCO2)c1c(O)n(C)c(=O)n(C)c1=O`, the inhibition is -0.05% (inactive).

`Clc1cccc(Cl)c1/C=N/Nc1c(Cl)cncc1Cl`: the inhibition is -5.97% (inactive).

With `COc1ccc(/C=C2\C(=O)c3ccccc3OC2c2ccccc2)cc1` (centres undefined), the inhibition is 0.26% (inactive).

Take `Cc1ccc(N=Cc2ccc[nH]2)c(O)c1`: the inhibition is -2.8% (inactive).

With `O=C(N/N=C/c1ccc[nH]1)c1ccccc1O`, the inhibition is -6.87% (inactive).

Regarding `Cc1ccc(CCSc2ccc(F)cc2)cn1`, the inhibition was 0.68% (inactive).

Regarding `CN1CCN(Cc2ccc(-c3ccc(Cl)cc3)o2)CC1`, the inhibition was 4.34% (inactive).

`O=C(O)CCc1ccc(-c2ccc(Cl)cc2)o1`: the inhibition is 62.7% (inactive).

For `O=C(COCC(=O)N1CCOCC1)N1CCOCC1`, the inhibition is -0.86% (inactive).

Regarding `COc1ccc(OC)c(-n2nnnc2SCC(=O)Nc2nc(C)c(C)s2)c1`, the inhibition was -6.27% (inactive).

As for `COc1ccc(C(=O)Nc2ccccc2Cc2ccccc2)c(OC)c1`, the inhibition was 12.6% (inactive).

Take `CCOCCOC(=O)c1ccc(-n2cnc(C)n2)nc1`: the inhibition was 1.52% (inactive).

With `C=CCOC(=O)c1ccc(-n2cnc(C)n2)nc1`, the inhibition was 34.4% (inactive).

As to `CC(C)CN1CCN(Cc2ccc(Oc3ncccn3)cc2)CC1CCO` (centres undefined), the inhibition was -12.7% (inactive).

`O=C(NCc1cccnc1)c1ccc([N+](=O)[O-])o1`: the inhibition is 9.87% (inactive).

`O=C(Nc1cccc(NC(=O)c2cccs2)c1)c1ccco1`: the inhibition was -1.16% (inactive).

Take `O=C(Nc1ccc2oc(-c3cccnc3)nc2c1)c1ccc(Br)o1`: the inhibition is -4.68% (inactive).

For the molecule `COc1cc(NC(=O)c2ccc([N+](=O)[O-])o2)ccc1NC(=O)c1cccs1`, the inhibition is 11.9% (inactive).

Turning to `Cc1ccccc1NC(=O)c1ccc([N+](=O)[O-])o1`, the inhibition is -5.26% (inactive).

For `Cc1cccc(NC(=O)COC(=O)c2ccc([N+](=O)[O-])o2)c1C`, the inhibition is -1.87% (inactive).

Take `O=C(Nc1ccc2oc(-c3cccnc3)nc2c1)c1ccco1`: the inhibition was -0.84% (inactive).

Consider `Cc1ccc(CNC(=O)c2ccc(Br)o2)cc1`, for which the inhibition was 6.85% (inactive).

As to `O=C(NCCCN1CCOCC1)C(C(=O)NCCCN1CCOCC1)c1ncc(C(F)(F)F)cc1Cl`, the inhibition was -6.54% (inactive).

For the molecule `O=C1CC(C(=O)O)S/C(=N\N=C\c2ccc(Br)cc2)N1` (centres undefined), the inhibition was -6.35% (inactive).

Consider `COc1cccc(OC)c1C(=O)NNC(=O)c1ccc(F)cc1`, for which the inhibition was -2.49% (inactive).
